# From the supplement of paper PMC8728848
# The sample as a whole holds a higher share of the strongest signals than the screen did.
# Legend:
# Assay in all cases: glycan array binding signal (z-score within array); higher = stronger binding
# Details in all cases: glycan notation: IUPAC condensed, linker removed
# Glc(a1-4)Glc = biological target: Glc(a1-4)Glc
# How it was run: (§1)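 The binding signal is a Z-score computed within each array. Data were drawn from 3228 arrays in the Consortium for Functional Glycomics database, restricted to those with a known protein sequence. Scores were averaged over arrays of the same protein sequence at different concentrations or buffers, and over linkers, and negative values can be taken as non-binding.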
# Glc(b1-4)Glc = biological target: Glc(b1-4)Glc
# How it was run: as §1
# GlcA(b1-6)Gal = biological target: GlcA(b1-6)Gal
# How it was run: as §1
# [1] = biological target: GlcA3S(b1-3)Gal(b1-4)GlcNAc(b1-2)Man
# How it was run: as §1
# [2] = biological target: GlcNAc(b1-2)Man(a1-3)[GlcNAc(b1-4)][GlcNAc(b1-2)Man(a1-6)]Man(b1-4)GlcNAc(b1-4)[Fuc(a1-6)]GlcNAc
# How it was run: as §1
# [3] = biological target: GlcNAc(b1-3)Gal(b1-4)GlcNAc(b1-3)Gal(b1-4)GlcNAc
# How it was run: as §1
# [4] = biological target: GlcNAc(b1-3)Gal(b1-4)GlcNAc(b1-3)Gal(b1-4)GlcNAc(b1-2)Man(a1-3)[GlcNAc(b1-3)Gal(b1-4)GlcNAc(b1-3)Gal(b1-4)GlcNAc(b1-2)Man(a1-6)]Man(b1-4)GlcNAc(b1-4)[Fuc(a1-6)]GlcNAc
# How it was run: as §1
# [5] = biological target: GlcNAc(b1-3)Gal(b1-4)GlcNAc(b1-3)Gal(b1-4)GlcNAc(b1-3)Gal(b1-4)GlcNAc(b1-2)Man(a1-3)[GlcNAc(b1-3)Gal(b1-4)GlcNAc(b1-3)Gal(b1-4)GlcNAc(b1-3)Gal(b1-4)GlcNAc(b1-2)Man(a1-6)]Man(b1-4)GlcNAc(b1-4)GlcNAc
# How it was run: as §1
# [6] = biological target: GlcNAc(b1-3)Gal(b1-4)GlcNAc(b1-3)Gal(b1-4)GlcNAc(b1-3)Gal(b1-4)GlcNAc(b1-3)Gal(b1-4)GlcNAc(b1-2)Man(a1-3)[GlcNAc(b1-3)Gal(b1-4)GlcNAc(b1-3)Gal(b1-4)GlcNAc(b1-3)Gal(b1-4)GlcNAc(b1-3)Gal(b1-4)GlcNAc(b1-2)Man(a1-6)]Man(b1-4)GlcNAc(b1-4)GlcNAc
# How it was run: as §1
# [7] = biological target: GlcNAc(b1-4)GlcNAc(b1-4)GlcNAc(b1-4)GlcNAc(b1-4)GlcNAc
# How it was run: as §1
# Man(a1-6)Man = biological target: Man(a1-6)Man
# How it was run: as §1
# [8] = biological target: Neu5Ac(a2-3)Gal(b1-3)GlcNAc
# How it was run: as §1
# [9] = biological target: Neu5Ac(a2-3)Gal(b1-4)GlcNAc(b1-2)Man
# How it was run: as §1
# [10] = biological target: Neu5Ac(a2-3)Gal(b1-4)GlcNAc(b1-3)Gal(b1-4)GlcNAc(b1-2)Man(a1-3)[Neu5Ac(a2-3)Gal(b1-4)GlcNAc(b1-3)Gal(b1-4)GlcNAc(b1-2)Man(a1-6)]Man(b1-4)GlcNAc(b1-4)GlcNAc
# How it was run: as §1
# [11] = biological target: Neu5Ac(a2-3)Gal(b1-4)GlcNAc(b1-3)Gal(b1-4)GlcNAc(b1-3)[Neu5Ac(a2-3)Gal(b1-4)GlcNAc(b1-3)Gal(b1-4)GlcNAc(b1-6)]GalNAc
# How it was run: as §1
# [12] = biological target: Neu5Ac(a2-3)Gal(b1-4)[Fuc(a1-3)]GlcNAc(b1-2)Man
# How it was run: as §1
# [13] = biological target: Neu5Ac(a2-3)Gal(b1-4)[Fuc(a1-3)]GlcNAc(b1-6)[Neu5Ac(a2-3)Gal(b1-3)]GalNAc
# How it was run: as §1
# [14] = biological target: Neu5Ac(a2-3)Gal6S(b1-4)GlcNAc
# How it was run: as §1
# Neu5Ac(a2-3)GalNAc = biological target: Neu5Ac(a2-3)GalNAc
# How it was run: as §1
# [15] = biological target: Neu5Ac(a2-3)[Neu5Ac(a2-6)]GalNAc
# How it was run: as §1
# [16] = biological target: Neu5Ac(a2-6)Gal(b1-4)GlcNAc(b1-2)Man
# How it was run: as §1
# [17] = biological target: Neu5Ac(a2-6)Gal(b1-4)GlcNAc(b1-2)Man(a1-3)[Gal(b1-4)GlcNAc(b1-2)Man(a1-6)]Man(b1-4)GlcNAc(b1-4)GlcNAc
# How it was run: as §1
# [18] = biological target: Neu5Ac(a2-6)Gal(b1-4)GlcNAc(b1-3)Gal(b1-4)[Fuc(a1-3)]GlcNAc(b1-3)Gal(b1-4)[Fuc(a1-3)]GlcNAc
# How it was run: as §1
# [19] = biological target: Neu5Ac(a2-6)GalNAc(b1-4)GlcNAc6S
# How it was run: as §1
# [20] = biological target: Neu5Ac(a2-8)Neu5Ac(a2-8)Neu5Ac(a2-8)Neu5Ac(a2-3)[GalNAc(b1-4)]Gal(b1-4)Glc
# How it was run: as §1
# [21] = biological target: Neu5Gc(a2-3)Gal(b1-3)GlcNAc
# How it was run: as §1
# [22] = biological target: Neu5Gc(a2-3)Gal(b1-4)GlcNAc
# How it was run: as §1
# [23] = biological target: Neu5Gc(a2-3)Gal(b1-4)GlcNAc(b1-3)Gal(b1-4)GlcNAc(b1-2)Man(a1-3)[Neu5Gc(a2-3)Gal(b1-4)GlcNAc(b1-3)Gal(b1-4)GlcNAc(b1-2)Man(a1-6)]Man(b1-4)GlcNAc(b1-4)GlcNAc
# How it was run: as §1
binder,measurement,setting,value
Nc3LysM-2 (protein) AHVLQARQSVSCDFATAANTGDTCASFAAAWGITEAAFAKLNPGVSCPGNLIAGSEYCVIGTVSTGAPTTTKAATTSTTPPTTTTTTKATTLSTSTTSVSPTGPSPQMPSITSTCNKFYQVQSGDGCWSIEQAQGVSASDFMAWNKAVDAQCDNLWLGYYVCVGVKGGSSPPPTTTTKPASSSAPTPQMPNTVSNCKKFHKVVSGDGCWAIEQAAGISASDFAKWNPYVDAACDNLWLGYYVCIGV,glycan array binding signal (z-score),Glc(a1-4)Glc,-0.04
same,glycan array binding signal (z-score),Glc(b1-4)Glc,-1.11
same,glycan array binding signal (z-score),GlcA(b1-6)Gal,2.36
same,glycan array binding signal (z-score),[1],0.714
same,glycan array binding signal (z-score),[2],-0.543
same,glycan array binding signal (z-score),[3],0.247
same,glycan array binding signal (z-score),[4],3.4
same,glycan array binding signal (z-score),[5],-0.959
same,glycan array binding signal (z-score),[6],-0.307
same,glycan array binding signal (z-score),[7],3.61
same,glycan array binding signal (z-score),Man(a1-6)Man,0.852
same,glycan array binding signal (z-score),[8],0.767
same,glycan array binding signal (z-score),[9],0.06
same,glycan array binding signal (z-score),[10],4.26
same,glycan array binding signal (z-score),[11],-0.674
same,glycan array binding signal (z-score),[12],-0.075
same,glycan array binding signal (z-score),[13],2.08
same,glycan array binding signal (z-score),[14],-0.155
same,glycan array binding signal (z-score),Neu5Ac(a2-3)GalNAc,-1.24
same,glycan array binding signal (z-score),[15],0.668
same,glycan array binding signal (z-score),[16],0.422
same,glycan array binding signal (z-score),[17],-0.256
same,glycan array binding signal (z-score),[18],0.118
same,glycan array binding signal (z-score),[19],-2.04
same,glycan array binding signal (z-score),[20],0.938
same,glycan array binding signal (z-score),[21],0.959
same,glycan array binding signal (z-score),[22],-0.122
same,glycan array binding signal (z-score),[23],-0.459
